From PubChem BioAssay AID1259415 (National Center for Advancing Translational Sciences (NCATS), 2018)
Screen size: about 410,000 compounds; about 18,000 (4.4%) were called active. Roughly 7% stayed inconclusive and do not appear here. The full list was thinned out, with actives kept by preference. Values without a mark were called inactive. Cut-off read from the data, not from the text of the source: active = activity change below about -60%; inconclusive = no clear call, values can overlap the other calls; inactive = above about -39%.
% is set by controls: 0 for no effect and ±100 for the full control effect.

Assay: qHTS Assay for inhibitors of the human cytomegalovirus (HCMV)
Details: HFF cells, HCMV-luciferase reporter, 72 h; at 57.5 µM; hits give low values
Outline: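 After 16 h attachment at 37C, HFF cells received test compound and HCMV-luciferase (1 PFU/cell); reporter luminescence read 72 h later, data normalized against buffer-only and known inhibitor Salinomycin.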
Compound `Cc1[nH]c2ccccc2c1C(c1ccccc1)c1cccs1` (stereo not drawn) has an activity change, negative = inhibition of -20.6%. In the case of `CC(C)CCN(C(=O)c1csnn1)C(C(=O)NC1CCCC1)c1ccccc1` (stereo not drawn), the activity change, negative = inhibition is reported as 19.1%. With `COc1ccccc1NC(=O)CN1C(=O)c2ccccc2Sc2ccc(C(=O)N3CCCC3)cc21` the activity change, negative = inhibition was 14.4%. Compound `CC(C)Cn1c(-c2ccc(S(=O)(=O)N3CCOCC3)cc2)csc1=Nc1cc(Cl)ccc1Cl` has an activity change, negative = inhibition of 0.205%. Compound `CNc1ccc(-c2nc(-c3ccccc3C)no2)cc1[N+](=O)[O-]` has an activity change, negative = inhibition of 63.3%. For `Cc1ccc(C)c(Oc2c(C(F)(F)F)oc3c(CN4CCN(C)CC4)c(O)ccc3c2=O)c1`, the activity change, negative = inhibition was -2.3%. Compound `COC(=O)c1ccc(NC(=O)c2cc(S(=O)(=O)N3CCC(C)CC3)cn2C)cc1` has an activity change, negative = inhibition of -7.89%. With `CCOc1ccc(N(Cc2ccccc2)C(=O)c2nc(SCC)ncc2Cl)cc1` the activity change, negative = inhibition was -68.2% (active). `CCCCNC(=O)c1nc(C2CCN(S(=O)(=O)c3ccc(F)c(F)c3)CC2)oc1-c1cccc(C(F)(F)F)c1` gave an activity change, negative = inhibition of 6.36%. `COc1ccc(N2CCN(S(=O)(=O)CCNC(=O)C34CC5CC(CC(C5)C3)C4)CC2)cc1` showed an activity change, negative = inhibition of -36.2%. Work on `COc1cc(C(=O)N(Cc2ccc(C(C)C)cc2)C2CCS(=O)(=O)C2)cc(OC)c1OC` (stereo not drawn) yielded an activity change, negative = inhibition of 11.7%. For `O=C(CCCN1C(=O)C(c2ccccc2)Oc2cccnc21)Nc1ccccc1Br` (stereo not drawn), the activity change, negative = inhibition was 4.91%. With `CCOC(=O)N1CCc2c(sc(NCc3cccc(F)c3)c2C(=O)Nc2ccccc2OCC)C1` the activity change, negative = inhibition was 30.2%. In the case of `COc1cccc(-c2nnc3n(CCc4ccccc4)c(=O)c4ccccc4n23)c1O`, the activity change, negative = inhibition is reported as 2.64%. `CCn1cc(C(=O)N2CCN(c3cc(Cl)ccc3C)CC2)c(=O)c2cc(S(=O)(=O)N3CCCC3)ccc21` gave an activity change, negative = inhibition of -11.4%. For `Cc1ccc(S(=O)(=O)N(CC(=O)Nc2ccc(Cl)cc2Cl)c2ccccc2C)cc1`, the activity change, negative = inhibition was -21.6%. `CCOC(=O)c1ccc(NC(=O)C2CCN(S(=O)(=O)c3ccc4c(c3)CCCC(=O)N4)CC2)cc1` gave an activity change, negative = inhibition of -34.6%. In the case of `O=C1c2ccccc2C(Nc2ccc3c(c2)OCCO3)N1Cc1ccco1` (stereo not drawn), the activity change, negative = inhibition is reported as -60.9% (active). Compound `CCc1ccc(CNC(=O)c2cc3c(=O)n(CC)c4ccccc4c3s2)cc1` has an activity change, negative = inhibition of -16.1%. Compound `Cc1nn(-c2ccc(N3CCCCC3)nn2)c(C)c1CCC(=O)NCc1ccccc1F` has an activity change, negative = inhibition of -16.6%. Compound `COc1ccc(Cn2ccc3nc(C)c(C(=O)Nc4ccc(C)c(F)c4)cc3c2=O)cc1` has an activity change, negative = inhibition of 0.318%. Compound `CCCCNS(=O)(=O)CCNCc1ccccc1OC` has an activity change, negative = inhibition of -20.1%. `COc1ccc(CNc2nc(-c3ccc(Cl)cc3)nn2C(=O)c2ccccc2)cc1` showed an activity change, negative = inhibition of 1.03%. Work on `Cc1[nH]c2ccccc2c1C(=O)C(C)Sc1nnc(C2CC2)o1` (stereo not drawn) yielded an activity change, negative = inhibition of 0%. Compound `Cc1cccc(N2CCN(S(=O)(=O)c3ccc(-c4cc(C)no4)s3)CC2C)c1` (stereo not drawn) has an activity change, negative = inhibition of 15.2%. Work on `COc1ccc(NC(=O)c2sc3nc[nH]c(=O)c3c2C)cc1` yielded an activity change, negative = inhibition of 52.3%. For `CN(CCc1ccccc1)c1ccc([N+](=O)[O-])cn1`, the activity change, negative = inhibition was 12.9%. In the case of `O=C(Nc1nnc(C2COc3ccccc3O2)o1)c1ccc(F)cc1` (stereo not drawn), the activity change, negative = inhibition is reported as -81.3% (active). Work on `CCCN(CCC)C(=O)C(Cc1ccccc1)NS(=O)(=O)c1ccc2c(c1)c(=O)n(C)c(=O)n2C` (stereo not drawn) yielded an activity change, negative = inhibition of 1.57%. In the case of `O=C1OCC2=C1C(c1ccc(Cl)cc1)c1cc3c(cc1O2)OCO3` (stereo not drawn), the activity change, negative = inhibition is reported as 37.6%. Work on `COC(=O)C1CCN(C(=O)NC2CC(=O)N(c3ccc4c(c3)OCCO4)C2)CC1` (stereo not drawn) yielded an activity change, negative = inhibition of -8.55%. `COc1cc(C(=O)Nc2ccc(OCc3cc(=O)n4ccc(C)cc4n3)cc2)cc(OC)c1OC` showed an activity change, negative = inhibition of 58.3%. With `CC(=O)N1CCc2c(sc(NC(=O)CCS(=O)(=O)c3ccccc3)c2C#N)C1` the activity change, negative = inhibition was -99.8% (active). For `Cn1c(=O)c2c(nc(NCCc3ccccc3)n2Cc2ccccc2)n(C)c1=O`, the activity change, negative = inhibition was -84.2% (active). For `COc1cc2c(cc1OC)C(c1ccccc1Br)NC(=O)C2` (stereo not drawn), the activity change, negative = inhibition was -67.4% (active). Compound `COC(=O)CN1C(=S)N(c2ccccc2)C(=O)C1CC(=O)Nc1ccc(Cl)cc1` (stereo not drawn) has an activity change, negative = inhibition of -4.58%. `O=C(COC(=O)c1ncc(Cl)c(Cl)c1Cl)NCc1ccccc1` showed an activity change, negative = inhibition of 11.2%. For `CCOC(=O)c1cccc(NC(=O)Cn2cnc3nc4c(cc3c2=O)CCCC4)c1`, the activity change, negative = inhibition was 4.14%. `O=C(COC(=O)Cc1c[nH]c2ccccc12)NCCc1ccccc1` gave an activity change, negative = inhibition of 10.5%. `O=C(CSc1nnc(N2CCOCC2)n1-c1cccc(F)c1)N1CCN(c2ccccn2)CC1` showed an activity change, negative = inhibition of -18.8%. With `COc1ccc(C(=O)Nc2ccccc2C(=O)N/N=C/c2ccc(O)c(OC)c2)cc1` the activity change, negative = inhibition was -71.4% (active). For `CS/C(=C\[N+](=O)[O-])Nc1ccc(C)cc1`, the activity change, negative = inhibition was -61.4% (active). `CC(C)(C(=O)Nc1ccccc1)n1cc(NC(=O)c2cc(F)cc(F)c2)cn1` showed an activity change, negative = inhibition of 9.36%. Compound `CCc1ccc(S(=O)(=O)Nc2cc3c(C(=O)OCc4ccccc4)c(C)oc3c3ccccc23)cc1` has an activity change, negative = inhibition of 8.24%. With `COc1ccc(Cc2nc3ccc(C(=O)NCc4ccccc4Cl)cc3o2)cc1` the activity change, negative = inhibition was -18%. With `COc1ccc(S(=O)(=O)c2c(Nc3ccc(C)cc3)sc(C(=O)c3ccc(C)cc3)c2N)cc1` the activity change, negative = inhibition was -10.2%. In the case of `O=C(CSc1oc(-c2ccco2)nc1S(=O)(=O)c1ccc(Cl)cc1)c1ccccc1`, the activity change, negative = inhibition is reported as -0.0708%. `CC(=O)c1ccc(NC(=O)C2CCN(S(=O)(=O)c3c(C)noc3/C=C/c3ccc(C)cc3)CC2)cc1` showed an activity change, negative = inhibition of 8.22%. In the case of `O=C(Nc1ccc2ccccc2c1)/C(=C/c1cccc(Br)c1)NC(=O)c1ccco1`, the activity change, negative = inhibition is reported as -64.4% (active). Work on `CCN(CCCNC(=O)c1c(C)oc2ncn(CC(C)C)c(=O)c12)Cc1ccccc1` yielded an activity change, negative = inhibition of -5.33%. In the case of `COC(=O)c1cnn(-c2ccc(C(=O)Nc3ccc(OC(F)(F)F)cc3)cc2)c1N`, the activity change, negative = inhibition is reported as -14.8%. For `N#C/C(=C/c1ccc(N2CCCCC2)o1)C(=O)NCCc1c[nH]c2ccccc12`, the activity change, negative = inhibition was -60.4% (active). Compound `CCCCN(C)S(=O)(=O)c1ccc(C(=O)Nc2sc3c(c2C(N)=O)CC(C)(C)NC3(C)C)cc1` has an activity change, negative = inhibition of -1.57%. For `COc1cc2nc(SCC(=O)Nc3ccccc3F)n3nc(-c4ccccc4)nc3c2cc1OC`, the activity change, negative = inhibition was -6.09%. `CCC(=O)c1ccc(OCC(O)CN2CCN(c3cccc(C(F)(F)F)c3)CC2)cc1` (stereo not drawn) gave an activity change, negative = inhibition of -2.36%. `CN1CCN(c2oc(-c3ccc(COc4ccc(Cl)cc4)o3)nc2C#N)CC1` gave an activity change, negative = inhibition of -31.4%. For `N=c1n(CCc2ccccc2)c2ccccc2n1Cc1ccccc1F`, the activity change, negative = inhibition was -70.6% (active). `Cc1cc(C)cc(NC(=O)CCS(=O)(=O)c2cc3c4c(c2)CCN4C(=O)CC3)c1` gave an activity change, negative = inhibition of -0.0143%. In the case of `O=S(=O)(c1ccc(Br)c2ccccc12)N1CCOCC1`, the activity change, negative = inhibition is reported as -15%. For `Fc1ccccc1C(c1nnnn1Cc1ccc2c(c1)OCO2)N1CCN(Cc2ccccc2)CC1` (stereo not drawn), the activity change, negative = inhibition was -2.67%. With `Cc1ccc(C)c(S(=O)(=O)N(C)c2ccc(OC(=O)C3CCN(C(=O)c4ccc(F)cc4)CC3)cc2)c1` the activity change, negative = inhibition was -83.9% (active). Work on `CSc1cccc(NC(=O)CN2C(=O)CCc3cc(S(=O)(=O)N4CCCCC4)ccc32)c1` yielded an activity change, negative = inhibition of 23.2%. With `CC(C)(C)c1ccc(C(=O)Nc2ccc3c(c2)CCCN3C(=O)c2cccs2)cc1` the activity change, negative = inhibition was -80.2% (active). For `O=C(CC(O)(C(F)(F)F)C(F)(F)F)Nc1ccc(Cl)c(Cl)c1`, the activity change, negative = inhibition was -103% (active). Work on `Cc1ccc(N(CC(=O)NCc2ccc(Cl)cc2)S(=O)(=O)N(C)C)cc1` yielded an activity change, negative = inhibition of -16.9%. Compound `CC(Oc1ccc2ccccc2c1)C(=O)NNC(=S)NC(=O)c1ccco1` (stereo not drawn) has an activity change, negative = inhibition of -3.96%. `Cc1cc(C(=O)OCC(=O)Nc2c(F)cccc2F)c(C)n1C1CC1` showed an activity change, negative = inhibition of -2.16%. Compound `Cc1ccc(C)c(N2CCN(c3ccc4cc(S(=O)(=O)N5CCC(C)CC5)ccc4n3)CC2)c1` has an activity change, negative = inhibition of 19%. For `Cc1ccc(CN2CCC(CNC(=O)c3cnn(-c4ccccc4Cl)c3C3CCN(C(=O)OC(C)(C)C)CC3)CC2)cc1`, the activity change, negative = inhibition was -65.8% (active). In the case of `CCCCOc1ccc(CNC(=O)c2ccc3c(c2)N(C)C(=O)C2CCCCN32)cc1` (stereo not drawn), the activity change, negative = inhibition is reported as 25.7%. With `Cc1cccc(NC(=S)N2CCC(O)CC2)c1C` the activity change, negative = inhibition was -32.2%. `CCN1C(=O)c2ccccc2Sc2ccc(NC(=O)Cc3ccc(OC)cc3)cc21` gave an activity change, negative = inhibition of 11.2%. For `COC(=O)CC1=NN(c2nc(C)cc(C)n2)C(=O)C1`, the activity change, negative = inhibition was -72.6% (active). For `COC(=O)c1[nH]c2cccc(C)c2c1NC(=O)CN1CCCc2ccccc21`, the activity change, negative = inhibition was 52.8%. Work on `COc1ccc(C(=O)N2CCCC(C(=O)c3ccccc3OC)C2)cc1OC` (stereo not drawn) yielded an activity change, negative = inhibition of -10.3%. Compound `COc1ccc(N=CN2c3ccccc3-n3cccc3C2CCc2ccccc2)cc1` (stereo not drawn) has an activity change, negative = inhibition of 29.9%. In the case of `Cc1ccc(S(=O)(=O)NNC(=O)/C=C/c2cccc(F)c2)cc1`, the activity change, negative = inhibition is reported as -26.4%. Work on `CCOC(=O)c1cc(-c2ccccc2)n(-c2cccc(C(=O)Nc3cc(OC)cc(OC)c3)c2)c1C` yielded an activity change, negative = inhibition of 0%. In the case of `Cn1c(CCN2CCN(c3ccccn3)CC2)nc2cc(NS(=O)(=O)c3ccc(F)cc3)ccc21`, the activity change, negative = inhibition is reported as -85.1% (active). In the case of `O=C(c1ccc2c(c1)OCO2)N1CCNc2ccccc2C1`, the activity change, negative = inhibition is reported as -3.54%. In the case of `Cc1cccn2c(=O)c3cc(C(=O)NC(C)c4ccccc4)c(=N)n(CCCO)c3nc12` (stereo not drawn), the activity change, negative = inhibition is reported as -15.1%. In the case of `COc1cc(NC(=O)Nc2ccc(C)cc2)cc([N+](=O)[O-])c1`, the activity change, negative = inhibition is reported as -63.5% (active). For `CCc1ccc(C2C(C(=O)Nc3ccccc3)=C(C)Nc3c(C(=O)Nc4ccc(C)cc4)cnn32)cc1` (stereo not drawn), the activity change, negative = inhibition was -39.9%. For `O=S(=O)(Nc1ccc2nc(-c3cccc(Cl)c3)oc2c1)c1ccccc1`, the activity change, negative = inhibition was -36.4%. With `Cc1ccc(Cl)cc1N1CCN(C(=O)c2cnc3c(-c4ccc(F)cc4)c(C)nn3c2C)CC1` the activity change, negative = inhibition was 7.36%. For `COc1ccc(-c2nnc(SC(=O)N3c4ccccc4Sc4ccccc43)o2)cc1`, the activity change, negative = inhibition was 10.6%. For `CCCCCCNCCn1cnc2c(N)ncnc21`, the activity change, negative = inhibition was -40%. In the case of `Cc1nn2c(NCCN(C)C)c3c(nc2c1-c1ccccc1)CCC3`, the activity change, negative = inhibition is reported as -16.5%.
